High-throughput results deposited in PubChem by National Center for Advancing Translational Sciences (NCATS).
Hits are enriched below; roughly 13% of the tested compounds scored in any of these assays.
Cycloheximide cs: counter-screen for Shiga toxin inhibitors: cycloheximide protein synthesis inhibition; cell reporter, cycloheximide protein synthesis inhibition counterscreen; max response, %; 300,000 compounds, 12% hits; AID 2314; in the data active = max response mostly above about 13%, no sharp cut-off; inactive = mostly below about 14%; note: read at 38.3 µM for the half of the compounds with a filed dose; 0% is about no effect
HCV inhibitor: HCV inhibition; Huh7.5.1 HCVcc-Cre infection, luciferase reporter, 44 h; Potency, µM (top dose mostly 41.8 µM), for the others: at the highest dose activity change, negative = inhibition, most hits filed as inhibitors; 340,000 compounds, 3.4% hits; active = well fitted inhibition curve with a large enough effect; inconclusive = small, poorly fitted or top-dose-only effect, or another doubt; inactive = no such curve, though single readings can be large or run the other way; note: potency is the fitted concentration of half-maximal effect; % is set by controls: 0 for no effect and ±100 for the full control effect
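Luciferase read-out (15 sec integration) after a 15 min room-temperature substrate step quantifies HCVcc-Cre infection. Cells, 1,000 per well, had compound added 4 h post-plating, then virus at ~0.5 moi, and were cultured 44 h.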
LASV entry inh: inhibitors of Lassa virus binding or cell entry; Lassa virus pseudotype entry inhibition, cell reporter; Potency, µM (top dose mostly 37.9 µM), inactives show top-dose activity change, negative = inhibition, usual class: inhibitors; 300,000 compounds, 1.2% hits; AID 540256; calls by dose curve; tested in HEK293 cells; note: potency is the fitted concentration of half-maximal effect; % is set by controls: 0 for no effect and ±100 for the full control effect; nearly all actives have a fitted effect of over 50% in size
MARV entry inh: blocks Marburg virus binding to or entry into cells | Marburg virus pseudotyped entry inhibition, cell reporter | Potency, µM (titrated, usually from 37.8 µM), for the others: at the highest dose activity change, negative = inhibition, actives largely listed as inhibitors | 300,000 compounds, 1.8% hits | AID 540276; calls by dose curve; tested in HEK293 cells; note: potency is the fitted concentration of half-maximal effect; % is set by controls: 0 for no effect and ±100 for the full control effect
Shiga inhibitor: blocks Shiga toxin action in Vero cells; Vero cells, Shiga toxin protein synthesis inhibition reporter; 290,000 compounds, 9.2% hits; inhibition, % at 38.7 µM; in the data active = inhibition mostly above about 28%, no sharp cut-off; inactive = mostly below about 43%; note: 0% is about no effect
FMDV inh: foot and mouth disease virus antiviral activity | FMDV antiviral cell-based qHTS | Potency, µM (doses to about 57.9 µM), inactives show top-dose activity change, negative = inhibition, actives largely listed as inhibitors | 410,000 compounds, 1.2% hits; calls by dose curve; tested in HEK293T cells; note: read-out not given here; potency is the fitted concentration of half-maximal effect; % is set by controls: 0 for no effect and ±100 for the full control effect; nearly all actives have a fitted effect of over 45% in size
The depositor's hits bear a star; ? = inconclusive; · = not tested or not shown; [ ] = remark or other dose.

SMILES	Cycloheximide cs	HCV inhibitor	LASV entry inh	MARV entry inh	Shiga inhibitor	FMDV inh
Fc1ccccc1CNC(=S)NCc1ccc(Cl)cc1	2	0%	·	·	10	23%
Cc1ccc(OCc2nc(C#N)c(NCCc3ccccc3)o2)cc1	·	·	18%[46.1 µM]	28%[46.1 µM]	·	0%
C=CCNC(=O)Nc1ccc(Br)cc1Cl	13	?	·	·	60	-6%
N#Cc1c(NC(=O)CSc2nc(N)cc(=O)[nH]2)sc2c1CCCCCC2	-3	?	-4%	?	-6	·
COc1ccc(-c2cn3cccnc3n2)cc1NC(=O)c1c(F)cccc1F	·	·	?	·	·	16%
O=C(c1ccccc1)N1CCC(O)(c2ccc3c(c2)OCO3)CC1	10	7%	7%	4%	15	0%
COc1cc(C=O)ccc1OS(=O)(=O)c1ccccc1[N+](=O)[O-]	22*	13%	0%	9%[46.1 µM]	22	0%
CCC(=O)OCC(=O)[C@@]1(OC(=O)CC)[C@@H](C)C[C@@H]2[C@H]3CCC4=CC(=O)C=C[C@]4(C)[C@@]3(F)[C@@H](O)C[C@@]21C	12	·	·	·	-7	·
O=C1CC(=O)Nc2ccccc2N1	·	·	·	·	·	0%
COc1nc(NCc2cccnc2)nc(OC)n1	11	11%	-13%	5%	33	-3%
CCn1c(SCC(=O)NC(C)C(C)C)nc2cc(S(=O)(=O)N3CCOCC3)ccc21 (stereo not drawn)	-1	-15%	11%	8%	10	-11%
Cc1ccc2nc(NC(=O)c3ccc(Br)o3)sc2c1	45*	-11%	·	·	95*	26%
CN(CC1COCCO1)c1nc2nonc2nc1N1CCSCC1 (stereo not drawn)	0	5%	0%	13%[46.1 µM]	11	-11%
CCN1CCN(C(=S)NCCc2ccccc2)CC1	24*	-21%	?	25%	43*	18%
COc1cccc(OCC(=O)Nc2cc(NC(=O)COc3cccc(OC)c3)cc(C(=O)O)c2)c1	-3	13%	·	·	·	1%
Cc1nc(SCCOc2ccc(F)cc2)c2ccccc2n1	25*	-3%	4%	9%	79*	8%
COc1cccc(C(=O)OCCN(C)C(C)(C)C)c1	-6	·	·	-2%	-4	·
O=C(CCC(=O)N(CC(=O)NC1CCCC1)Cc1ccccc1)Nc1nccs1	-4	-15%	19%[46.1 µM]	?	1	15%
Cn1c(N2CCOCC2)c(/C=N/OC(=O)c2ccc(F)cc2)c2ccccc21	-4	3.5µM*	?	?	-15	-10%
CC(C)[C@H]1C(=O)O[C@H](C(C)C)C(=O)N(C)[C@@H](C(C)C)C(=O)O[C@H](C(C)C)C(=O)N(C)[C@@H](C(C)C)C(=O)O[C@H](C(C)C)C(=O)N1C	9	?	·	·	-6	11µM*
COc1ccccc1N(C)S(=O)(=O)c1ccc(C(=O)Nc2nc(C)c(C(C)=O)s2)cc1	·	2%	·	·	·	?
CCCn1c(O)c(N=Nc2ccc3ccccc3n2)c2ccccc21	30*	?	?	?	42*	29%
COc1cc(NC(=O)c2ccnc(N)c2)cc(C(=O)Nc2cccc(C(F)(F)F)c2)c1	-1	-26%	·	·	2	-7%
COc1ccc(CCNC(=O)C(=O)NCC2OCCN2S(=O)(=O)c2ccc3c(c2)OCCO3)cc1OC (stereo not drawn)	-1	?	-23%	?	-19	-12%
CCCc1cc(C(=O)Nc2c(C)nn(Cc3ccc(C)cc3)c2C)no1	·	·	-12%[46.1 µM]	?	·	?
SMILES	Cycloheximide cs	HCV inhibitor	LASV entry inh	MARV entry inh	Shiga inhibitor	FMDV inh
CCc1c(C)nc(SC)n(CC#N)c1=O	-1	7%	5%	1%[46.1 µM]	11	-23%
CSc1nnc2c(n1)OC1(Nc3ccccc3-2)C(=O)Nc2ccccc21 (stereo not drawn)	-3	11%	7%	-2%	3	-8%
CCOC(=O)c1ccc(NCc2nc3ccccc3[nH]2)cc1	53*	-17%	1%	-2%	73*	-15%
Nc1ccc2nc(-c3ccccn3)[nH]c2c1	29*	?	?	?	53*	-15%
CCC(=O)Nc1ccc(-c2nnc(SCC(=O)Nc3nccs3)n2C)cc1	15	?	3%	13%	15	-8%
CCCCNCC(=O)Nc1ccc(NC(=O)CNCCCC)cc1	-3	?	-17%	10µM*	-18	-13%
COc1ccc2nc(NNC(=O)c3cc(=O)c4ccccc4o3)sc2c1	43*	-25%	·	·	66*	23%
COc1ccc(-n2ncc(C(=O)N3CCN(C4CCCCC4)CC3)c2C2CCN(C(=O)OC(C)(C)C)CC2)cc1	·	·	?	·	·	-11%
Cc1cccc(Oc2nc(-c3ccccn3)nc3ccccc23)c1	34*	?	-18%	?	63*	-12%
Cc1ccccc1Cn1nc(C)c(NC(=O)c2cc(CC(C)C)on2)c1C	-2	?	?	?	-42	-16%
COc1ccc(C(=O)OCC(=O)NC(C)CCc2ccccc2)cc1 (stereo not drawn)	-2	0%	-5%	?	3	-8%
CSCC[C@H](NC(=O)Cc1c(C)c2c(cc(C)c3c(C)c(C)oc32)oc1=O)C(=O)O	1	-16%	·	·	-10	1%
O=c1[nH]c(SCc2cccc([N+](=O)[O-])c2)nc2[nH]ncc12	-4	13%	·	·	28	-9%
CCC(CO)Oc1cc(NC(=O)c2cccc([N+](=O)[O-])c2)c2ncn(C(C)C)c2c1 (stereo not drawn)	·	2.8µM*	·	·	·	-22%
Cc1cc(C)n(CCCNC(=O)C2CCC(=O)N(CCc3ccc(Cl)cc3)C2)n1 (stereo not drawn)	6	16%	·	·	-6	-13%
NCCCn1c(C(=O)c2ccc(Cl)cc2)c2ccc([N+](=O)[O-])cc2[n+]1[O-]	·	10µM*	·	·	·	-9%
Cc1ccc(C2NC(=O)c3ccccc3N2)s1 (stereo not drawn)	30*	-5%	-21%	0%	48*	23%
CC(C)(C)NC(=O)COC(=O)c1snc(C(=O)NC2CCCCC2)c1N	18*	7.1µM*	?	-13%	37*	?
CCOc1ccc(CCNC(=O)COC(=O)c2cc(S(=O)(=O)N3CCOCC3)ccc2F)cc1OCC	-1	-12%	-11%	3%[46.1 µM]	-9	-6%
COc1ccc(N2C(=NC(=O)C3CCCCC3)SC3CS(=O)(=O)CC32)cc1Cl (stereo not drawn)	-3	12%	·	·	2	-3%
CCCC(=O)NC(c1ccccc1Cl)c1ccc2cccnc2c1O (stereo not drawn)	1	2µM*	?	0.89µM*	7	-6%
COc1ccc(S(=O)(=O)N2CCCCC2)cc1NC(=O)CN(Cc1ccco1)Cc1ccco1	·	10µM*	·	·	·	?
Cc1cc(C2=CC(C)(c3cc(C)oc3C)Nc3nc(C(F)(F)F)nn32)c(C)o1 (stereo not drawn)	28*	·	·	-3%	41*	·
CCOc1ccccc1NC(=O)c1cc(S(=O)(=O)NCc2ccco2)ccc1F	42*	3%	·	·	35*	49%
O=C(N/N=C/C=C\c1ccco1)c1cccs1	29*	-7%	-10%[46.1 µM]	?	82*	29%
COc1cc(C=O)ccc1OCCCOc1ccccc1[N+](=O)[O-]	48*	?	0%	19%	64*	29%
CC1CCN(S(=O)(=O)N2CCC(C(=O)N3CCC(N(C)CC4CCCO4)CC3)CC2)CC1 (stereo not drawn)	-4	15%	·	·	-8	-8%
COc1ccccc1C(=O)NC(=S)Nc1ccc(N2CCN(C(=O)c3ccco3)CC2)cc1	1	32µM*	·	·	-4	?
COc1cc(C[C@@H]2C(=O)OC[C@H]2Cc2ccc(OC)c(OC)c2)ccc1O	·	?	·	·	·	20µM*
